For six compounds, inhibition results are on record in ChEMBL document CHEMBL1961873, “Compounds: GSK PKIS; Assays: Nanosyn kinase panel” (2012).

The target in experiment [1] is Leukocyte tyrosine kinase receptor (Homo sapiens) (UniProt P29376). Conditions: at 1 µM.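 Also: each value is the mean inhibition of LTK.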
Experiment [2] concerns the target Tyrosine-protein kinase Lyn (Homo sapiens) (UniProt P07948). Conditions: at 0.1 µM.
For experiment [3] the target is unchanged. To be noted: at 1 µM.
For experiment [4] the target is unchanged. Conditions: at 0.1 µM. This is another data set of the same source.
The target is the same in experiment [5]. Conditions: at 1 µM. This is another data set of the same source.
For experiment [6], the target named is T1, Tyrosine-protein kinase Mer (Homo sapiens) (UniProt Q12866).
T1 sequence (whole entry): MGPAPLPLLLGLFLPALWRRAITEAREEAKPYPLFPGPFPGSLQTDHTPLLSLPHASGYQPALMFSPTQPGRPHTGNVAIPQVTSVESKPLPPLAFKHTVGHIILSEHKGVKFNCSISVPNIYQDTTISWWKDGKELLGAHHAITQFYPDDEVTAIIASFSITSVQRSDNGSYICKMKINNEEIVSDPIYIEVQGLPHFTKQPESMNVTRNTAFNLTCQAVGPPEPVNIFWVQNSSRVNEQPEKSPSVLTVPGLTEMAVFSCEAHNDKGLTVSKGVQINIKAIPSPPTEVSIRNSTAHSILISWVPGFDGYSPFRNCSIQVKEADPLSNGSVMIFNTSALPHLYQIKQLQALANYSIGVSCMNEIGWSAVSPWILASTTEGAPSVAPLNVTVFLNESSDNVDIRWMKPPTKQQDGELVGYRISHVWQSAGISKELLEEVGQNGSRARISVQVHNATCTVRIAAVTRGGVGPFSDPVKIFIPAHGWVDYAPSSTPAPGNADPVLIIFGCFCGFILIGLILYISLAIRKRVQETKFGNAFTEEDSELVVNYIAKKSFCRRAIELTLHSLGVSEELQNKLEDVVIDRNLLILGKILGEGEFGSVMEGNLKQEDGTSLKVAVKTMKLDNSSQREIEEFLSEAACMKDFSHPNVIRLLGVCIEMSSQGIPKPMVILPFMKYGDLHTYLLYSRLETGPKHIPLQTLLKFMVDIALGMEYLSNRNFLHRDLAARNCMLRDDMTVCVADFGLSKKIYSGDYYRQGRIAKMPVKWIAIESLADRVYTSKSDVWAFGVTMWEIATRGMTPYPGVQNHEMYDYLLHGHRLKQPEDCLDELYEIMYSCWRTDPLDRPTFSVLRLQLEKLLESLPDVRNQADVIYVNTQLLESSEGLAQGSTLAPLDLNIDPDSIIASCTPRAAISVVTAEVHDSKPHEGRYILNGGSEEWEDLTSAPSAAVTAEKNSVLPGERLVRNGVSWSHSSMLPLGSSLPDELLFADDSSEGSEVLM
Conditions: at 0.1 µM.

Experiment [7] deals with T1, Tyrosine-protein kinase Mer (Homo sapiens). To be noted: at 1 µM.
Experiment [8] addresses Hepatocyte growth factor receptor (Homo sapiens) (UniProt P08581). To be noted: at 0.1 µM.
Experiment [9] has the same target. To be noted: at 1 µM.
The target of experiment [10] is T2, Muscle, skeletal receptor tyrosine-protein kinase (Homo sapiens) (UniProt O15146).
T2 sequence (whole entry): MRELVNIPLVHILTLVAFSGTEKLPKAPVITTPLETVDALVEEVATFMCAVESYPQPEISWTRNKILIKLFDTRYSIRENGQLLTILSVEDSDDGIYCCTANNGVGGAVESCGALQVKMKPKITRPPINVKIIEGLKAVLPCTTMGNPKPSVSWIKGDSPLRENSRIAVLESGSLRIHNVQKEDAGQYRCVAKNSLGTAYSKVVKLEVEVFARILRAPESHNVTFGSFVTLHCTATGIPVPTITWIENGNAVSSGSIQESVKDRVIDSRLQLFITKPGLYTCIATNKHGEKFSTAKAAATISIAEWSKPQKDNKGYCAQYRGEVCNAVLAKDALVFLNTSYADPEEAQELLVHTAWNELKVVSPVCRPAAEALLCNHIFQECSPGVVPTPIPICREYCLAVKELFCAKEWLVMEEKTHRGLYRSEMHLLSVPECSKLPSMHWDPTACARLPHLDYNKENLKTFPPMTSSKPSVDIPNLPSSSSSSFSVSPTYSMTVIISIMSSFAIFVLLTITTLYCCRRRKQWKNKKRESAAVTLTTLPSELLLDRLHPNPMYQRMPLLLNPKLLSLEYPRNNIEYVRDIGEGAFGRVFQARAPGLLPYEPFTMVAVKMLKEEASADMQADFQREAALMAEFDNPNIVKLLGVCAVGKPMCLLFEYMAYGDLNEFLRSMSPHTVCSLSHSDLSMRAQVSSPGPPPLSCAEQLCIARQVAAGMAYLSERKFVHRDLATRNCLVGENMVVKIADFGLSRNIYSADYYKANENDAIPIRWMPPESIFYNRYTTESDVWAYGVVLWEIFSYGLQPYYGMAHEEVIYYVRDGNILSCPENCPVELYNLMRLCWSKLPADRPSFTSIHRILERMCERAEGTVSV
To be noted: at 0.1 µM.

Experiment [11] deals with T2, Muscle, skeletal receptor tyrosine-protein kinase (Homo sapiens). Conditions: at 1 µM.
For experiment [12], the target named is Platelet-derived growth factor receptor alpha (Homo sapiens) (UniProt P16234). To be noted: at 0.1 µM.
The target is the same in experiment [13]. To be noted: at 1 µM.
Experiment [14] relates to Platelet-derived growth factor receptor alpha (Homo sapiens), P16234 [D842V]. To be noted: at 0.1 µM.
The test system is the same in experiment [15]. Conditions: at 1 µM.
Experiment [16] deals with Platelet-derived growth factor receptor alpha (Homo sapiens), P16234 [T674I]. Conditions: at 0.1 µM.
For experiment [17] the test system is unchanged. Conditions: at 1 µM.
Experiment [18] deals with Platelet-derived growth factor receptor alpha (Homo sapiens), P16234 [V561D]. Conditions: at 0.1 µM.
For experiment [19] the test system is unchanged. To be noted: at 1 µM.
In experiment [20] the target is Platelet-derived growth factor receptor beta (Homo sapiens) (UniProt P09619). To be noted: at 0.1 µM.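 Also: reported value is the mean percent inhibition of the kinase.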
Platelet-derived growth factor receptor beta (Homo sapiens), sequence (P09619 whole entry): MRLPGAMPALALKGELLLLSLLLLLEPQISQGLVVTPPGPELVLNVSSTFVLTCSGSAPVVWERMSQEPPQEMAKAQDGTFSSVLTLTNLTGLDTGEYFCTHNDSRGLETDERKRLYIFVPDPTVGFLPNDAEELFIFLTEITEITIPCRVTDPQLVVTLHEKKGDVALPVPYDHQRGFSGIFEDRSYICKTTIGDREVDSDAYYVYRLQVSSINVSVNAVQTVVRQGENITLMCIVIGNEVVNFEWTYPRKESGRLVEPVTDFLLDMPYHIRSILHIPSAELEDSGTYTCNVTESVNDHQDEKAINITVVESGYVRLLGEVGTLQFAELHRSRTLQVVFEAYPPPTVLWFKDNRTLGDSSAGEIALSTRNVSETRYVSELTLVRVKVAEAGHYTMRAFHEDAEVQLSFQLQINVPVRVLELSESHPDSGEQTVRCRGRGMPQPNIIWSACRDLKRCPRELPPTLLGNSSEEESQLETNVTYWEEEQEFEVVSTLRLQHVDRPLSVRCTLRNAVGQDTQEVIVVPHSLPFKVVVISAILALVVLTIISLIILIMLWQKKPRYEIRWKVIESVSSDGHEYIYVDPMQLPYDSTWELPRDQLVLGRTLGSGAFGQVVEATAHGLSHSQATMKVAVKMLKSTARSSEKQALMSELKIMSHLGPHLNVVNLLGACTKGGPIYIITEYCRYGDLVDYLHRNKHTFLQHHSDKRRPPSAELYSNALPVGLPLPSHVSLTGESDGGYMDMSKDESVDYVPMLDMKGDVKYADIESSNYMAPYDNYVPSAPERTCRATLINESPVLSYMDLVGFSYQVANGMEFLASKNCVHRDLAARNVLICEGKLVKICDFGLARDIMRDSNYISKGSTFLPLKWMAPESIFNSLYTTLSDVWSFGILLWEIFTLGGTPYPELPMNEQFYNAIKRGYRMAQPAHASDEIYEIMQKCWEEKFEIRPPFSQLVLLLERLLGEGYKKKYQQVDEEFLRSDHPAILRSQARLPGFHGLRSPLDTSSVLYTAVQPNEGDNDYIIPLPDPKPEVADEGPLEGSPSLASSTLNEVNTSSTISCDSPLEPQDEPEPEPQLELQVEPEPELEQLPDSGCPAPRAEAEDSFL

Platelet-derived growth factor receptor alpha (Homo sapiens), P16234 [D842V], sequence (P16234 whole entry D842V): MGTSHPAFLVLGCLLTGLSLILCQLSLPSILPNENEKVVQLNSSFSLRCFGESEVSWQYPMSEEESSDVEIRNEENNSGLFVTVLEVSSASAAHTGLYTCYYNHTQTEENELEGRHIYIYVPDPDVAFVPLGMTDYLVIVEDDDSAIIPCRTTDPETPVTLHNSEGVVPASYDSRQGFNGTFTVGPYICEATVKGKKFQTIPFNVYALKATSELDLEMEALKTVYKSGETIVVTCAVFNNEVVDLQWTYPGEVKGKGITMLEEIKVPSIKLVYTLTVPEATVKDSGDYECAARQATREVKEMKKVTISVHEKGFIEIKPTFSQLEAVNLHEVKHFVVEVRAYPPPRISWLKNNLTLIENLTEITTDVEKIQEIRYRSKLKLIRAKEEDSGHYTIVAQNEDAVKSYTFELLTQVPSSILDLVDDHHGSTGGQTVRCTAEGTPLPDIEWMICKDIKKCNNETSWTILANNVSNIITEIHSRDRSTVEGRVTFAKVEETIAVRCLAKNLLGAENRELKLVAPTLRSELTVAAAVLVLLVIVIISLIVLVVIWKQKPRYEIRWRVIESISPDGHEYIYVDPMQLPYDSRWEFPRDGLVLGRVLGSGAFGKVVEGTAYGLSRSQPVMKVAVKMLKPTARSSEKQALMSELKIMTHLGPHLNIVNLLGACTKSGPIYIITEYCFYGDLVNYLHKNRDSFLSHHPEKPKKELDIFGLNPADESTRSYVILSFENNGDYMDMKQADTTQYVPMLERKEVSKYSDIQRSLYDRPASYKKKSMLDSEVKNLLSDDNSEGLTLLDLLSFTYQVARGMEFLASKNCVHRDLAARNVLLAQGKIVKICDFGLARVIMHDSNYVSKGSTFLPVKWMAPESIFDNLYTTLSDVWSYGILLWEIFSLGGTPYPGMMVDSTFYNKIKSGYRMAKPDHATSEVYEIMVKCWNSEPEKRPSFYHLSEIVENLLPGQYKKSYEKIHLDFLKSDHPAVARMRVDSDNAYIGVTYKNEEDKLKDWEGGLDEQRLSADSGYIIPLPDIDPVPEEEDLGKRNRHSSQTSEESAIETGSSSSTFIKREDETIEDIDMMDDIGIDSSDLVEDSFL
Platelet-derived growth factor receptor alpha (Homo sapiens), P16234 [T674I], sequence (P16234 whole entry T674I): as the sequence (P16234 whole entry D842V) above, with T674I, V842D counted along it
Platelet-derived growth factor receptor alpha (Homo sapiens), P16234 [V561D], sequence (P16234 whole entry V561D): as the sequence (P16234 whole entry D842V) above, with V561D, V842D counted along it
Tyrosine-protein kinase Lyn (Homo sapiens), sequence (P07948 2-512 limits assumed): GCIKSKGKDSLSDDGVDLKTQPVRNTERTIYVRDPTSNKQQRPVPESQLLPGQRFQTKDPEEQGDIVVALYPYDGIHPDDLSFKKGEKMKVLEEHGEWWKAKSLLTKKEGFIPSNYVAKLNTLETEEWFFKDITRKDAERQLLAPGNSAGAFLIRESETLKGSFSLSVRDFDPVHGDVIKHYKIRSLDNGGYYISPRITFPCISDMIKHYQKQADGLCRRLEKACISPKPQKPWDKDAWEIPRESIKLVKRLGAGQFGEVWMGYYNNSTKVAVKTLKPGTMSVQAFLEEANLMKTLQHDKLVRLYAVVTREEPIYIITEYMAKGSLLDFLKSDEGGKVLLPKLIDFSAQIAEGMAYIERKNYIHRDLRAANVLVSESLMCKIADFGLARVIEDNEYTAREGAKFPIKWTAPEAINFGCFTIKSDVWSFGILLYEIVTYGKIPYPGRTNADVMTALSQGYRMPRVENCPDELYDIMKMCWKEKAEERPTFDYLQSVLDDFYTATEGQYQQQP

Broadly, the inhibition is the relative decrease from the control value, in per cent. On to `Cc1nnc(-c2ccc(C)c(-c3ccc(C(=O)Nc4cccc(C#N)c4)cc3)c2)o1`, for which the inhibition in experiment [1] came out at 1.76%; in experiment [2] it was 3.98%; in [3], 6.36%; in [4], 2.18%; in experiment [5], 5.78%; in [6] it was 0.8%. The inhibition is 2.51% in experiment [7]; 3.66% in [8]; -0.54% in experiment [9]; 2.58% in [10]; 2.91% in experiment [11]; 7.61% in experiment [12]. In addition, the inhibition was 15.8% in experiment [13]; 0.78% in experiment [14]; 2.5% in experiment [15]; 3.31% in experiment [16]; 6.79% in experiment [17]; 3.46% in experiment [18]. Also, the results for the inhibition in [19] and in experiment [20] were 5.28% and 6.49%, respectively.

With `Cc1cc(O)cc(C)c1/C=C/c1cncc(-c2nn[nH]n2)c1`, the inhibition in [1] stood at 27.8%; in [2], 21.9%; in experiment [3], 78.4%; in [4], 17%; in [5], 73.9%; in experiment [6], 2.28%. In addition, the inhibition turned out to be 5.61% in experiment [7]; 3.29% in [8]; 8.95% in experiment [9]; 2.58% in experiment [10]; 2.94% in [11]; 10.7% in experiment [12]. The inhibition turned out to be 50.9% in experiment [13]; 2.87% in experiment [14]; 22.2% in [15]; 7.51% in [16]; 5.59% in experiment [17]; 12.1% in experiment [18]. Moreover, the values for the inhibition in experiment [19] and in experiment [20] were 59.3% and 9.66%, respectively.

As for `COc1ccccc1Nc1ncc(-c2ccccc2)o1`, the inhibition in experiment [1] is 4.49%; in experiment [2], 5.91%; in experiment [3], 8.44%; in [4] it was 3.58%; in [5], 5.77%; in [6], 0.01%. The inhibition in experiment [7] worked out at 1.66%; in experiment [8], 10.1%; in experiment [9], 1.27%; in experiment [10], 4.33%; in experiment [11], 2.74%; in [12], 14.1%. Also, the inhibition was 47.5% in experiment [13]; 4.24% in experiment [14]; 6.87% in [15]; 16.9% in experiment [16]; 69.4% in experiment [17]; 35.6% in experiment [18]. Further, the inhibition in experiment [19] worked out at 53.5%; in [20], 11.1%.

In the case of `Nc1ncnc2occ(-c3ccc(NC(=O)Nc4cc(C(F)(F)F)cc(C(F)(F)F)c4)cc3)c12`, the inhibition in [1] came to 23.7%; in experiment [2] it was 4.96%; in [3] it was 37%; in experiment [4], 3.86%; in experiment [5], 34%; in experiment [6] it was 0.69%. In addition, the inhibition in experiment [7] is 14.4%; in [8], -0.72%; in [9] it was 10.3%; in experiment [10], 77.6%; in experiment [11], 89.3%; in experiment [12] it was 79.8%. Moreover, the inhibition in experiment [13] was found to be 79.7%; in experiment [14], 14.7%; in experiment [15], 66.7%; in [16], 60.3%; in [17], 94.9%; in [18], 90.5%. The inhibition in experiment [19] came to 96%; in experiment [20] it was 67.8%.

Regarding `COc1ccc2cc(-c3c(-c4ccncc4)nc(-c4ccc([S+](C)[O-])cc4)n3C)ccc2c1` (stereo not given), the inhibition in experiment [1] came out at 2.37%; in experiment [2], 2.95%; in experiment [3], 9.35%; in experiment [4], 1.98%; in [5], 6.67%; in experiment [6], 0.48%. In addition, the inhibition in experiment [7] is 6.32%; in experiment [8], 4.07%; in [9], -0.71%; in [10], 1.76%; in experiment [11] it was 3.4%; in [12], 2.55%. Further, the inhibition was 10% in experiment [13]; 2.12% in experiment [14]; 4.78% in [15]; 3.93% in experiment [16]; 2.95% in [17]; -1.44% in experiment [18]. For the same compound, the inhibition in [19] turned out to be 3.24%; in experiment [20], 2.46%.

With `CC1=C(C(=O)Nc2ccc3[nH]ncc3c2)C(c2ccc(F)cc2)NC(=O)N1` (stereo not given), the inhibition in [1] came to 1.52%; in experiment [2], 2.06%; in experiment [3] it was 2.69%; in experiment [4], 0.99%; in experiment [5], 1.73%; in experiment [6], 1.43%. In addition, the inhibition in [7] is 0.93%; in experiment [8], 3%; in experiment [9], 14.9%; in experiment [10] it was 1.49%; in experiment [11], 5.88%; in [12] it was 4.38%. The inhibition was 10.7% in experiment [13]; 1.76% in [14]; 3.2% in experiment [15]; 3.58% in [16]; 3.03% in experiment [17]; 3.01% in [18]. Moreover, the values for the inhibition in [19] and in experiment [20] were 3.64% and 3.65%, respectively.
